In PubChem BioAssay (Tox21):
Inconclusive results are not listed. Active and inactive are the calls of the source. Unless noted, calls follow the shape of the full dose curve.

Tests used:
[1] = qHTS assay to identify small molecule agonists of the sonic hedgehog signaling (Shh) pathway (AID 1259368);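 also: NIH/3T3-derived 3T3Gli1-Luc cells carrying a stable Gli1-driven firefly luciferase reporter; series mostly up to about 92 µM; nearly all actives have a fitted effect of over 15% in size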
Outline: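 Steps: seed 3T3 Gli1-Luc cells, incubate 4 hr at 37 C, pin-transfer compounds in DMSO alongside a positive control, incubate 24 hr, add luciferase detection reagent, wait 30 min at room temperature, read luminescence.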

[2] = qHTS assay to identify small molecule antagonists of the sonic hedgehog signaling (Shh) pathway (AID 1259369); also: nearly all actives have a fitted effect of over 45% in size
Outline: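 Inhibition of Shh signalling is measured as reduced Gli1-response-element firefly luciferase output in an NIH/3T3-derived stable reporter clone stimulated with conditioned medium for 24hr.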

[3] = molecular target: Estrogen receptor beta (Homo sapiens) (UniProt Q92731); assay: qHTS assay to identify small molecule agonists of the estrogen receptor beta (ER-beta) signaling pathway (AID 1259377; active = well fitted activation curve with a large enough effect in the signal ratio in the repeat runs, not every such curve was filed as active; the % refers to the signal ratio)
Outline: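 ER-beta-UAS-bla HEK293T cells in medium with 2% charcoal-stripped FBS were exposed to compounds for 16 h at 37C. Beta-lactamase reporter activity was read as fluorescence after 2 h with LiveBLAzer B/G FRET substrate at room temperature.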

[4] = molecular target: Estrogen receptor beta (Homo sapiens) (UniProt Q92731); assay: qHTS assay to identify small molecule antagonists of the estrogen receptor beta (ER-beta) signaling pathway (AID 1259378; active = well fitted inhibition curve with a large enough effect in the signal ratio in the repeat runs, not every such curve was filed as active; the % refers to the signal ratio)
Outline: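 ER-beta-UAS-bla HEK293T cells in 2% charcoal-stripped FBS medium treated with compound plus 1nM final 17-beta-estradiol for 16 hr at 37C. Beta-lactamase reporter read by FRET substrate fluorescence after 2 hours at room temperature.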

[5] = qHTS assay to identify small molecule agonists of the androgen receptor (AR) signaling pathway in the presence of an antagonist - cell viability counter screen (AID 1259379; active = well fitted curve in the direction sought with a large enough effect in the repeat runs; an effect the other way counts as inactive or inconclusive;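 also: MDA-kb2 human breast cancer cells carrying an MMTV luciferase reporter; series mostly up to about 92 µM; nearly all actives have a fitted effect of over 25% in size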)
Outline: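 Fluorescence from CellTiter-Fluor, added after 15 hr and read 1 hr later, gave cell viability. Cells were MDA-kb2 exposed to compounds (15 concentrations) in the presence of 3.0uM nilutamide at 37C, 0% CO2.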

[6] = qHTS assay to identify small molecule agonists of the estrogen receptor beta (ER-beta) signaling pathway - cell viability counter screen (AID 1259380; active = well fitted curve in the direction sought with a large enough effect in the repeat runs; an effect the other way counts as inactive or inconclusive; also: nearly all actives have a fitted effect of over 30% in size)
Outline: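 Same-well viability counter screen. Cells: ER-beta-UAS-bla HEK293T, plated 6 hr before compound, in 2% charcoal-stripped FBS. Compound exposure 16 hr, 37C; viability by CellTiter-Glo luminescence after 30 min at room temperature.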

[7] = qHTS assay to identify small molecule antagonists of the estrogen receptor beta (ER-beta) signaling pathway - cell viability counter screen (AID 1259382; active = well fitted curve in the direction sought with a large enough effect in the repeat runs; an effect the other way counts as inactive or inconclusive; also: series mostly up to about 92 µM; nearly all actives have a fitted effect of over 55% in size)
Outline: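 Following a 6 hr plating period, HEK293T cells carrying a UAS-driven beta-lactamase reporter under ER-beta control received compounds and 1nM E2 (final). After 16 hr at 37C and 2 hr substrate loading, CellTiter-Glo luminescence indicated viability.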

[8] = molecular target: Estrogen receptor (Homo sapiens) (UniProt P03372); assay: qHTS assay to identify small molecule agonists of the estrogen receptor alpha (ER-alpha) signaling pathway in the presence of an antagonist (AID 1259383); also: top concentration of the series differs between compounds; nearly all actives have a fitted effect of over 15% in size
Outline: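 Cells are hormone-deprived for 5 days (charcoal-stripped FBS, no phenol red), plated for 24hr, spiked with 10.0nM ICI-182,780, then dosed at 15 concentrations. After 22hr at 37C, ONE-Glo luminescence reports ERE-luciferase activity.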

[9] = qHTS assay to identify small molecule agonists of the estrogen receptor alpha (ER-alpha) signaling pathway in the presence of an antagonist - cell viability counter screen (AID 1259386; active = well fitted curve in the direction sought with a large enough effect in the repeat runs; an effect the other way counts as inactive or inconclusive;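 also: series mostly up to about 92 µM; cells exposed to compounds for 22 h at 37 °C before the viability read; nearly all actives have a fitted effect of over 30% in size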)
Outline: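 Cells are starved of estrogens for 5 days in charcoal-stripped serum, seeded for 24hr and co-treated with ICI-182,780 (10.0nM final) and test compounds. After 22hr at 37C, viability is read as CellTiter-Fluor fluorescence.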

[10] = molecular target: Progesterone receptor (Homo sapiens) (UniProt P06401); assay: qHTS assay to identify small molecule agonists of the progesterone receptor (PR) signaling pathway (AID 1346784); also: nearly all actives have a fitted effect of over 30% in size
Outline: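 PR-UAS-bla HEK 293T cells (beta-lactamase reporter under UAS) in 2% charcoal-stripped FBS, dosed with 23 nL compound after 6 hr, incubated 16hr at 37C. LiveBLAzer B/G FRET substrate added, fluorescence read after 2 hours.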

[11] = qHTS assay to identify small molecule antagonists of the progesterone receptor (PR) signaling pathway - cell viability counter screen (AID 1346798; active = well fitted curve in the direction sought with a large enough effect in the repeat runs; an effect the other way counts as inactive or inconclusive; also: series mostly up to about 92 µM; nearly all actives have a fitted effect of over 50% in size)
Outline: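 PR-UAS-bla HEK293T cells, 3,000/well in 2% charcoal-stripped FBS medium, dosed with compounds plus R5020 agonist and incubated 16 h at 37C. Viability then measured in the same wells by CellTiter-Glo luminescence after 30 min at RT.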

[12] = qHTS assay to identify small molecule agonists of the progesterone receptor (PR) signaling pathway - cell viability counter screen (AID 1346799); also: nearly all actives have a fitted effect of over 45% in size
Outline: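 Counter screen in the PR-UAS-bla HEK293T wells (2% charcoal-stripped FBS, 16 h compound exposure at 37 C) after the bla read. CellTiter-Glo added, 30 min at room temperature, luminescence read as cell viability.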

[13] = qHTS assay to identify small molecule agonists of the TGF-beta/Smad signaling pathway - cell viability counter screen (AID 1346829; active = well fitted curve in the direction sought with a large enough effect in the repeat runs; an effect the other way counts as inactive or inconclusive; also: top concentration of the series differs between compounds; nearly all actives have a fitted effect of over 45% in size)
Outline: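 HEK 293T SBE-bla line, 5 hr compound exposure at 37 C, multiplexed CellTiter-Glo viability read by luminescence.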

[14] = qHTS assay to identify small molecule agonists of the TGF-beta/Smad signaling pathway (AID 1346859; active = well fitted activation curve with a large enough effect in the signal ratio in the repeat runs, not every such curve was filed as active; the % refers to the signal ratio; also: series mostly up to about 77 µM)
Outline: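 SBE-bla HEK293T cells plated overnight, then compound exposure for 5 h at 37 C. Beta-lactamase reporter read with LiveBLAzer B/G FRET substrate after 2 h at room temperature, fluorescence at 405 nm excitation, 460/530 nm emission.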

[15] = molecular target: Thyrotropin-releasing hormone receptor (Homo sapiens) (UniProt P34981); assay: qHTS assay to identify small molecule antagonists of the thyrotropin-releasing hormone receptor (TRHR) signaling pathway (AID 1346877; active = well fitted inhibition curve with a large enough effect in the repeat runs, not every such curve was filed as active; also: series mostly up to about 51 µM)
Outline: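 Cells (TRHR-HEK293) are plated and kept 18 h at 37 °C/5% CO2. A calcium-sensitive dye is added for 2 h, compound follows for 5 min at room temperature, and TRH is then given at 1 nM final.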

[16] = qHTS assay to identify small molecule agonists or antagonists of the thyroid stimulating hormone receptor (TSHR) signaling pathway - wild type cell line counter screen (AID 1259384)
Outline: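 Wild-type Hek293 cells, 800/well, 18 h at 37C, then compound with Ro20-1724 for 30 min RT. cAMP by HTRF (cAMP-d2/anti-cAMP cryptate), 1 h RT, fluorescence read. 15 concentrations, triplicates.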

[17] = molecular target: Thyrotropin receptor (Homo sapiens) (UniProt P16473); assay: qHTS assay to identify small molecule antagonists of the thyroid stimulating hormone receptor (TSHR) signaling pathway (AID 1259385); also: nearly all actives have a fitted effect of over 20% in size
Outline: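 TSHR-HEK293 cells (800/well) plated 18 h, then compounds with Ro20-1724 and TSH at 1.5 ng/mL final, 30 min at room temperature. cAMP quantified by HTRF (cAMP-d2/anti-cAMP-cryptate, 1 h); 15 concentrations in triplicate.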

[18] = molecular target: Progesterone receptor (Homo sapiens) (UniProt P06401); assay: qHTS assay to identify small molecule antagonists of the progesterone receptor (PR) signaling pathway (AID 1346795; active = well fitted inhibition curve with a large enough effect in the signal ratio in the repeat runs, not every such curve was filed as active; the % refers to the signal ratio)
Outline: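 PR-UAS-bla HEK293T cells with beta-lactamase reporter under UAS control, in 2% charcoal-stripped FBS, treated with compounds plus 1 nM promegestone (R5020, final) for 16 hr at 37C. Read-out: FRET beta-lactamase substrate fluorescence after 2 hr at room temperature.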

[19] = qHTS assay to identify small molecule antagonists of the TGF-beta/Smad signaling pathway - cell viability counter screen (AID 1346824; active = well fitted curve in the direction sought with a large enough effect in the repeat runs; an effect the other way counts as inactive or inconclusive; also: nearly all actives have a fitted effect of over 50% in size)
Outline: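 SBE-bla HEK 293T cells, incubated overnight, then compound plus 0.25 ng/mL TGF-beta1 (stock added) for 5 hr at 37 C. Viability was read in the same wells by CellTiter-Glo luminescence after 30 min at room temperature.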

Measured: Potency

Estrogen receptor beta (Homo sapiens), sequence (Q92731 whole entry, looked up): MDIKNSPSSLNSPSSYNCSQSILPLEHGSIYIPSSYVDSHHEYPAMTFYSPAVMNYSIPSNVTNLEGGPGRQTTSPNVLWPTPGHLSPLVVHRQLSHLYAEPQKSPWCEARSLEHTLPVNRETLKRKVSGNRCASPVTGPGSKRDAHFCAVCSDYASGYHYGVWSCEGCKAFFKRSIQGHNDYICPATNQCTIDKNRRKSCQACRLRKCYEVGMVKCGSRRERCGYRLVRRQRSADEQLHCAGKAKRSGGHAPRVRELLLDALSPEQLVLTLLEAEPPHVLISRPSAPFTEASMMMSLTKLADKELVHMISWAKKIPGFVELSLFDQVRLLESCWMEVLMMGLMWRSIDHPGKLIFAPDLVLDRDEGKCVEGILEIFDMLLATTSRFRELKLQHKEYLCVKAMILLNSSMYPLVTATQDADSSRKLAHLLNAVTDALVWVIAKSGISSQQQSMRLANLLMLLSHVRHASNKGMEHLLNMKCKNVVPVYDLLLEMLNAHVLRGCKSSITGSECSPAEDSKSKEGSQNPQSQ
Estrogen receptor (Homo sapiens), sequence (P03372 whole entry, looked up): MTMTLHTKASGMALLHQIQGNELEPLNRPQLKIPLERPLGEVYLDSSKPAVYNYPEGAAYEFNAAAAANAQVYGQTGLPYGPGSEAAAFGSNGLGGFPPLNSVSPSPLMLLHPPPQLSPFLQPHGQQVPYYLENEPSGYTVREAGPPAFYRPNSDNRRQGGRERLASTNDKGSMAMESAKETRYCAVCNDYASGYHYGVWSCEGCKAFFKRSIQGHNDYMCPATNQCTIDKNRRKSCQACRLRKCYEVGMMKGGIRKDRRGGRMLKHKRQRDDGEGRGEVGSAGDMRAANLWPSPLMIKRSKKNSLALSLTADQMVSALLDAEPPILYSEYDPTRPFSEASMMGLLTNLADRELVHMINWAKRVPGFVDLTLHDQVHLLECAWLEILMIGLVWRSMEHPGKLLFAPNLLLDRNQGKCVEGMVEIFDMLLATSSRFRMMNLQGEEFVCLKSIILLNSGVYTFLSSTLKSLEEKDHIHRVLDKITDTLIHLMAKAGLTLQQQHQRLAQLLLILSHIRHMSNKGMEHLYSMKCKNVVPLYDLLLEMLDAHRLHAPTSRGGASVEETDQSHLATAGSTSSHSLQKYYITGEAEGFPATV
Progesterone receptor (Homo sapiens), sequence (P06401 whole entry, looked up): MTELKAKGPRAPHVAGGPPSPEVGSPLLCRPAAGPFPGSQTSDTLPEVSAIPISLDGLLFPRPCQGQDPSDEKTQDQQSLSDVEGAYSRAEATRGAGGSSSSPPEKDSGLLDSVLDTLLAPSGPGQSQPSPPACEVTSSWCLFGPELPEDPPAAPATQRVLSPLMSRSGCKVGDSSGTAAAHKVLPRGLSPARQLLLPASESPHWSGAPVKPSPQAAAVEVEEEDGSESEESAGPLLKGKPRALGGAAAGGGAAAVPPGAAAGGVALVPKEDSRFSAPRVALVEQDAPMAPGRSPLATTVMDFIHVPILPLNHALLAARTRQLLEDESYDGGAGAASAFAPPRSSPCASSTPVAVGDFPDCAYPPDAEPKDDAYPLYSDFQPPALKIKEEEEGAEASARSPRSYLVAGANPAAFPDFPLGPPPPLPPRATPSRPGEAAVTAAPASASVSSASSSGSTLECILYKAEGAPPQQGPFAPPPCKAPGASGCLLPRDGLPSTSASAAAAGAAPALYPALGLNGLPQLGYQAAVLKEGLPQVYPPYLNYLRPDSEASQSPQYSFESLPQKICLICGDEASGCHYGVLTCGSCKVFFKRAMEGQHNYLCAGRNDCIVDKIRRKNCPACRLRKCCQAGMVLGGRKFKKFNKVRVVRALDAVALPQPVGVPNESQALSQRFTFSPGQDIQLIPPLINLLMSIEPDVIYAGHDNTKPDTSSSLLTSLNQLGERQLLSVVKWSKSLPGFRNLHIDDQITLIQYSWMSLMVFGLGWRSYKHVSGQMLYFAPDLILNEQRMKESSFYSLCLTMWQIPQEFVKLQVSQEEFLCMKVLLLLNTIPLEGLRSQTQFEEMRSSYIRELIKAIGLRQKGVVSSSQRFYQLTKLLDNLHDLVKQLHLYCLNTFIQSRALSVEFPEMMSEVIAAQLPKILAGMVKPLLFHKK
Thyrotropin-releasing hormone receptor (Homo sapiens), sequence (P34981 whole entry, looked up): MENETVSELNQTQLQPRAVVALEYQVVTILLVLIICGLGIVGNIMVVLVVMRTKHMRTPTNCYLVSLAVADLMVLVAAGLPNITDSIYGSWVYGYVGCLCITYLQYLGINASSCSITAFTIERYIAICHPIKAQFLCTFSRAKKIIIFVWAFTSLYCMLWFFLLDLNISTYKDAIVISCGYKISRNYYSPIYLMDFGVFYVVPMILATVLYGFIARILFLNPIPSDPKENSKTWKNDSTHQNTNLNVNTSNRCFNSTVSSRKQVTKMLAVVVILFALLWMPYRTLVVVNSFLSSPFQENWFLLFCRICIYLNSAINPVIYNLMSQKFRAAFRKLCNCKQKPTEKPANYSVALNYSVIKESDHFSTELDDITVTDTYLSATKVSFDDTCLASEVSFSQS
Thyrotropin receptor (Homo sapiens), sequence (P16473 whole entry, looked up): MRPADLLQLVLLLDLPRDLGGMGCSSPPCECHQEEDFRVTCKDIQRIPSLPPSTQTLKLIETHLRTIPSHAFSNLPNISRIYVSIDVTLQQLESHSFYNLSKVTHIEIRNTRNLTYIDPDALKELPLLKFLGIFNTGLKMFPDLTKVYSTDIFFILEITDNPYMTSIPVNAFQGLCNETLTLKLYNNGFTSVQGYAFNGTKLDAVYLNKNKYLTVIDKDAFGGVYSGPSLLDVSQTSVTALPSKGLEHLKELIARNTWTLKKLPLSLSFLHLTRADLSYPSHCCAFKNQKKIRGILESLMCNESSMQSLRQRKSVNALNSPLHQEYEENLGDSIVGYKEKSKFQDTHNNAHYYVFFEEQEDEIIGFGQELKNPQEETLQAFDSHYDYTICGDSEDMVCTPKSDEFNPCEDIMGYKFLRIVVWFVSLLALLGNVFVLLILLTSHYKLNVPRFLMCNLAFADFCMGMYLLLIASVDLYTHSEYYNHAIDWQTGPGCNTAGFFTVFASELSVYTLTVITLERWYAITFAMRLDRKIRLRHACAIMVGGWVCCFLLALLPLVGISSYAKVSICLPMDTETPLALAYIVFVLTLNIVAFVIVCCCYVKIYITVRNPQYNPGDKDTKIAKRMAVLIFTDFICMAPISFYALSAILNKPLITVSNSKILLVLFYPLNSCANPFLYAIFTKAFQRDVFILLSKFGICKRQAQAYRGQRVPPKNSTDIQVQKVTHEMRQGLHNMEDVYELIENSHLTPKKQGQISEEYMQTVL

COCc1ccc(COC)cc1
not listed: [16] | [17] | [18] | [19]
inactive: all other assays above

CC(C=O)Cc1ccc(C(C)C)cc1 (stereo not given)
not listed: [8] | [13] | [19]
inactive: all other assays above

Nc1nc2c(ncn2CCC(CO)CO)c(=O)[nH]1
not listed: [7] | [9] | [10] | [19]
inactive: all other assays above

CN(C)N=Nc1ccccc1
not listed: [8]
inactive: all other assays above

CCC(=O)Nc1cccc(N)c1
not listed: [9]
inactive: all other assays above

Cc1ccccc1C(=O)O
not listed: [8] | [9] | [15] | [16] | [17] | [19]
inactive: all other assays above

COC(=O)CCCC(=O)O
not listed: [9] | [10] | [15] | [18]
inactive: all other assays above

COC(=O)c1ccc(C(=O)OC)c(C(=O)OC)c1
not listed: [10] | [15] | [18] | [19]
inactive: all other assays above
